# From PubChem
# Most compounds without a hit are left out; they make up all but 19% or so of the library.
# TDP1 inh = blocks human tyrosyl-DNA phosphodiesterase 1; Q9NUW8; recombinant TDP1, AlphaScreen DNA substrate cleavage; Potency, µM (top dose mostly 130 µM), for the others: top-dose activity change, negative = inhibition, hits mostly inhibitors; 350,000 compounds, 0.28% hits; AID 485290; note: potency is the fitted concentration of half-maximal effect; % is set by controls: 0 for no effect and ±100 for the full control effect; nearly all actives have a fitted effect of over 40% in size
# Target sequence (Q9NUW8 whole entry, looked up): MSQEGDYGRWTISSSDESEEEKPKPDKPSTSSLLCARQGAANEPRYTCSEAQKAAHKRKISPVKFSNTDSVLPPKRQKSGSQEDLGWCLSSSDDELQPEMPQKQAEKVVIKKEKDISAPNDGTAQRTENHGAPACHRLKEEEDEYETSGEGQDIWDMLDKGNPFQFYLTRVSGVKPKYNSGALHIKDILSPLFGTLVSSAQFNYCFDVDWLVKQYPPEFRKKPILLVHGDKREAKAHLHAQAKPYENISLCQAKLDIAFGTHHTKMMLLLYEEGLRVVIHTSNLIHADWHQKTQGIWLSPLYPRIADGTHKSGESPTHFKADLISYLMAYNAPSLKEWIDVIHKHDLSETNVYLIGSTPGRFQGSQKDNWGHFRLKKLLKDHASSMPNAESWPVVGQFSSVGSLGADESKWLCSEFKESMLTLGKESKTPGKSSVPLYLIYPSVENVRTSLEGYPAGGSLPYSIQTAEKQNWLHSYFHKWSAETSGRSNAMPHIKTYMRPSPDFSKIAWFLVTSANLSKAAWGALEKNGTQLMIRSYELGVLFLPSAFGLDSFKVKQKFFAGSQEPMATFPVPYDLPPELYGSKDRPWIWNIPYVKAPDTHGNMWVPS
#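 Recombinant human Tdp1 (E. coli-expressed, 1 nM final) preincubated with compounds 15 min at room temperature, then 5'-biotin/3'-phosphotyrosine-FITC DNA substrate (15 nM final) added for 5 min. AlphaScreen beads (10 ug/ml final) added 10 min; cleavage lowers signal.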
# IL-1B inflam inh = inflammasome signaling inhibition, IL-1 beta readout | THP-1 LPS/ATP IL-1B secretion, AlphaLISA, 16 h; hits give low values | activity change, % at 57.5 µM | 360,000 compounds, 4.7% hits; in the data active = activity change below about -50%; inconclusive = mostly about -30% to -49%; note: % is set by controls: 0 for no effect and ±100 for the full control effect
#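 THP-1 cells pretreated 1 hr with compounds (up to 57.5 uM final), then stimulated with LPS (250 ng/mL final) plus ATP (1.25 mM final); secreted IL-1B measured by AlphaLISA after 16 hr, decreased signal indicating inhibition.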
# TGFb SMAD3 inh = blocks TGF-b signaling. HepG2 CAGA-GFP TGF-b/SMAD3 reporter, GFP fluorescence, 18 h; TGF-beta stimulated, 500 pg/mL final. Potency, µM (top dose mostly 46.1 µM), for inactives: at the highest dose activity, negative = inhibition, actives largely listed as inhibitors. 410,000 compounds, 1.2% hits. AID 588855; note: potency is the fitted concentration of half-maximal effect; % is set by controls: 0 for no effect and ±100 for the full control effect; nearly all actives have a fitted effect of over 65% in size
#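 TGF-beta reporter screen: HEPG2 CAGA-GFP, 1% FBS, 500 pg/mL TGF-beta final, 18 h; per-cell GFP summed per well; curves fitted and categorized by class.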
# HepG2 tox = counter-screen for TGF-b inhibitors: cytotoxicity in HepG2 cells | HepG2 CAGA-GFP viability, ATP luminescence, 18 h | Potency, µM (series often up to 46.1 µM), for inactives: top-dose activity change, negative = cytotoxicity, usual class: cytotoxic | 410,000 compounds, 0.76% hits | AID 588856; note: potency is the fitted concentration of half-maximal effect
#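 HepG2 CAGA-GFP cells (1000/well, DMEM with 1% FBS) received compound, then TGF-beta at 500 pg/mL final, and were incubated 18 hours at 37 degrees C. Viability was read by CellTiter-Glo luminescence. Media-only wells were set as complete cell-killing and DMSO as no toxicity.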
# TDP1 cell noCPT = qHTS for Inhibitors of human tyrosyl-DNA phosphodiesterase 1 (TDP1): qHTS in cells in absence of CPT; DT40 Tdp1-/- hTDP1 cells, no CPT, ATP luminescence, 48 h; Potency, µM (highest dose often 46.2 µM), inactives show at the top dose activity change, negative = growth inhibition, actives largely listed as inhibitors; 420,000 compounds, 15% hits; note: potency is the fitted concentration of half-maximal effect; % is set by controls: 0 for no effect and ±100 for the full control effect; nearly all actives have a fitted effect of over 55% in size
#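 Chicken DT40 Tdp1-/- cells stably complemented with human TDP1 were seeded at 400 cells/well with DMSO in place of 20 nM camptothecin. After compound pinning, cells grew at least 48 hr at 37 °C; viability read by CellTiter-Glo luminescence.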
# DT40 TDP1 CPT = growth inhibition of DT40 Tdp1-/-;hTDP1 cells with camptothecin (screen for TDP1 inhibitors); chicken DT40 Tdp1-/-;hTDP1 cells + 20 nM CPT, ATP luminescence, 48 h; Potency, µM (highest dose often 46.2 µM), for inactives: top-dose activity change, negative = growth inhibition, hits mostly inhibitors; 420,000 compounds, 12% hits; note: potency is the fitted concentration of half-maximal effect; % is set by controls: 0 for no effect and ±100 for the full control effect; nearly all actives have a fitted effect of over 55% in size
#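 Chicken DT40 Tdp1-/- cells complemented with human TDP1, 400 cells/well, exposed to compounds plus 20 nM camptothecin for at least 48 h at 37 C; viability read as ATP content by CellTiter-Glo luminescence.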
# Active calls of the source: *; ? = inconclusive; nt = not tested or not shown; [ ] = remark or other dose. Unless noted, calls come from the whole dose curve; as a rule, active = well fitted curve in the direction sought with a large enough effect; inconclusive = small, poorly fitted or top-dose-only effect, or another doubt; inactive = no such curve, though single readings can be large; an effect the other way counts as inactive or inconclusive.
SMILES,TDP1 inh,IL-1B inflam inh,TGFb SMAD3 inh,HepG2 tox,TDP1 cell noCPT,DT40 TDP1 CPT
CCCOC(=O)c1c(-c2ccccc2)nc(CC)c(C(=O)SCC)c1CCC,0.8%[56.1 µM],33.3,2.1%,-3.9%,16.4µM*,?
COc1ccccc1CN1CCCC(n2cc(C(=O)N3CCCC3)nn2)C1 (stereo not drawn),nt,nt,nt,nt,?,41.9%[9.04 µM]
COn1c(SCC(N)=O)nc2ccccc2c1=O,-7.7%,21.8,-12.5%,7.5%,3.1%,-0.2%
O=C(OCc1ccccc1)/C(=C/c1cccc(Br)c1)NC(=O)c1ccco1,4.2%,0.0,?,0.3%,?,?
CCCCN1CCNC[C@@H]1Cc1ccccc1,-8.1%,16.1,-19.8%,7.1%,7.6%,11.1%
Cc1c(C(=O)NCC2(N3CCCCC3)CCCC2)cnn1-c1nccc(-c2ccccc2F)n1,nt,nt,nt,nt,-7.4%,0.4%[9.04 µM]
COc1cccc(C(=O)c2cn(CC(=O)Nc3cccc(C)c3C)c3nc(C)ccc3c2=O)c1,2.6%,nt,4.0%,-0.9%,-12.6%,-18.2%
O=S(=O)(Cc1ccccc1)Oc1ccccc1,nt,8.8,0.0%,-4.5%,11.8%,9.5%
O=C(/C=C/c1ccccc1Cl)N1CCC(c2nc3ccccc3o2)CC1,-0.5%,nt,-19.8%,-14.0%,20.6µM*,?
CCN(CC)c1ccc(/C=N/n2c(-c3ccccc3Br)n[nH]c2=S)cc1,nt,-67.2*,?,2.7%,18.4µM*,?
CC(=O)c1cccc(CN2CCCC(C(=O)Nc3ccc(-c4ccco4)cc3)C2)c1 (stereo not drawn),8.8%,-18.4,-4.2%,-9.0%,?,14.6µM*
O=C(Cn1c(=O)n(-c2ccccc2Cl)c(=O)c2sc3ccccc3c21)NC1CCCC1,3.8%,nt,-1.9%,1.7%,-2.2%,-21.9%
COC(=O)C(C(=O)OC)C1c2ccccc2C=C(C)N1C(=O)OC (stereo not drawn),8.3%[12.3 µM],nt,nt,nt,nt,nt
COC(=O)[C@@]12C[C@@H](CC(=O)NCc3ccccc3)C(=O)N(CCc3ccc(OC)c(OC)c3)C1=CCC(C)(C)C2,nt,-28.2,nt,nt,13µM*,13µM*
CCCCNC(=O)NNC(=O)c1cc(C)on1,nt,0.0,0.3%,-2.3%,18.2%,6.5%
CC(C)N(CCNC(=O)c1ccc(CS(=O)(=O)c2c(Cl)cccc2Cl)o1)Cc1ccccc1,4.1%,-8.2,-0.1%,-21.3%,?,20.6µM*
Cc1cn([C@H]2C[C@H](O)[C@@H](CCC(=O)NCc3ccc(N(C)C)cc3)O2)c(=O)[nH]c1=O,nt,9.7,4.6%,4.2%,-3.3%,10.5%
O=C(c1cccc([N+](=O)[O-])c1)N1c2ncnn2C2(CCCCC2)[C@@H]2CCCC[C@@H]21,3.6%,nt,1.0%,-16.4%,8.2µM*,?
CC(C)(C)OC(=O)NCCCC[C@H](NC(=O)c1nc[nH]c1C(=O)N[C@@H](CCCCNC(=O)OC(C)(C)C)C(=O)OC(C)(C)C)C(=O)OC(C)(C)C,7.1%,-24.2,?,-40.4%,23.1µM*,14.6µM*
Cc1sc2nc(CSc3ccccc3)nc(N3CCC(C(N)=O)CC3)c2c1C,2.3%,-62.8*,?,-3.8%,20.6µM*,?
CCOC(=O)c1c(NC(=O)COC(=O)CC(NC(C)=O)c2ccccc2)sc(C(=O)NC)c1C (stereo not drawn),-0.9%,-16.2,-15.4%,-9.5%,?,-19.1%
O=C(O)c1cn(Cc2ccccc2)c2ccc(Cl)cc2c1=O,nt,-0.9,?,3.0%,?,?
CCc1ccc(NC(=O)C(=O)NCC(c2cccnc2)N2CCOCC2)cc1 (stereo not drawn),6.5%,nt,-5.6%,-6.1%,?,?
COc1ccc([C@H]2[C@H](C(=O)C(C)(C)C)N3N=Cc4ccccc4C3[C@]23N=C(c2ccccc2)OC3=O)cc1OC (stereo partly drawn),-1.9%,5.7,-1.2%,-12.3%,?,-23.6%
CC1(C)CC(=O)C(C2(O)C(=O)N(Cc3ccccc3)c3ccccc32)CO1 (stereo not drawn),-2.1%,-1.5,-8.0%,-2.3%,5.17µM*,4.61µM*
SMILES,TDP1 inh,IL-1B inflam inh,TGFb SMAD3 inh,HepG2 tox,TDP1 cell noCPT,DT40 TDP1 CPT
CC(=O)Nc1ccc(NC(=O)C2Cc3c(-c4ccco4)ccnc3O2)cc1 (stereo not drawn),nt,-17.9,3.5%,-25.1%,-28.3%,?
CC1(OC(=O)CCc2ccccc2)C(=O)C=C2C=C(c3ccc(C#N)cc3)N(C3CCCC3)C=C2C1=O (stereo not drawn),6.8%[21 µM],12.6,-37.1%,-12.3%,14.6µM*,23.1µM*
CC(C)NS(=O)(=O)c1ccc(NC(=O)C(C)Oc2ccc(C(=O)c3ccccc3)cc2)cc1 (stereo not drawn),2.7%,10.5,?,-26.3%,18.4µM*,23.1µM*
O=C(Cn1c(O)c(/C=C2\C=Nc3ccccc32)sc1=O)N1CCOCC1,-3.6%,-5.0,18.0%,-18.6%,?,-7.9%
COc1cccc(CNC(=O)CN(c2ccc(C(C)C)cc2)S(=O)(=O)c2c(C)n[nH]c2C)c1,4.7%,nt,15.8µM*,-3.2%,23.1µM*,16.4µM*
COc1ccc(/C(N)=N/OC(=O)Cc2ccc(OC)c(OC)c2)cc1,7.3%,-77.8*,0.7%,-10.7%,?,?
NS(=O)(=O)c1ccc(NC(=O)c2ccc(-c3ccccc3)cc2)cc1,0.0%,25.8,-15.2%,-3.3%,-6.2%,-8.9%
Cc1ccc(Nc2c(-c3cccs3)nc3nc(C)cc(C)n23)cc1,-2.1%[12.3 µM],nt,?,-28.9%,?,23.1µM*
CCCc1[nH]nc2c1C(c1ccoc1)C(C#N)=C(N)O2 (stereo not drawn),-1.3%,-80.1*,-23.7%,-23.4%,?,?
Cc1ccc(/C=N/N2CCN(C3c4ccccc4-c4ccccc43)CC2)s1,-0.6%,17.1,0.0%,-4.3%,?,-14.2%
COC(=O)C1=CN(c2ccc(OC)cc2)C(N)=C(C#N)C1c1ccccc1F (stereo not drawn),nt,24.8,nt,nt,13µM*,10.3µM*
